High-throughput results from PubChem.
Only some compounds are listed: those with a hit (about 19% of all), similar ones and a draw of the others.
TDP1 cell noCPT – qHTS for Inhibitors of human tyrosyl-DNA phosphodiesterase 1 (TDP1): qHTS in cells in absence of CPT; DT40 Tdp1-/- hTDP1 cells, no CPT, ATP luminescence, 48 h; Potency, µM (titrated, usually from 46.2 µM), for inactives: top-dose activity change, negative = growth inhibition, hits mostly inhibitors; 420,000 tested, 15% active; AID 686978, 2013; note: nearly all actives have a fitted effect of over 55% in size
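Camptothecin absent (DMSO only). Human TDP1-complemented DT40 knockout cells, 400 cells/well, 37 °C for minimum 48 hr; ATP measured via CellTiter-Glo, 30 min dark incubation, luminescence.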
HT1080 IDH1KD tx – kills HT-1080 cells with IDH1 knockdown | 360,000 tested, 2% active | Potency, µM (titrated, usually from 46.1 µM), for the others: top-dose activity, negative = toxicity, usual class: cytotoxic | AID 686971 | HT-1080 IDH1 knockdown viability, ATP luminescence, 48 h;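 note: 0% = DMSO wells and -100% = cell-free medium wells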
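In this qHTS, HT-1080 cells depleted of IDH1 are exposed for 48 h at 37 °C to compound titrations. Toxicity is scored from CellTiter-Glo luminescence, with DMSO as full viability and medium alone as none.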
KB-V1 cytotox – kills drug-selected multidrug resistant KB-V1 cells; KB-V1 MDR cells viability, CellTiter-Glo, 72 h; 400,000 tested, 3.4% active; Potency, µM (doses to about 46.1 µM), usual class: cytotoxic; note: nearly all actives have a fitted effect of over 60% in size
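Potencies derive from concentration-effect curves fitted to normalized luminescence (CellTiter-Glo) of KB-V1 cells treated for 72 h at 37 degrees C in phenol-red-free DMEM containing 10% FBS.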
DT40 TDP1 CPT – DT40-hTDP1 cell growth loss with CPT. chicken DT40 Tdp1-/-;hTDP1 cells + 20 nM CPT, ATP luminescence, 48 h. Potency, µM (series often up to 46.2 µM), without a hit: at the highest dose activity change, negative = growth inhibition, usual class: inhibitors. 420,000 tested, 12% active. AID 686979; note: nearly all actives have a fitted effect of over 55% in size
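Cell growth measured by CellTiter-Glo luminescence after a minimum 48 h, 37 C compound exposure with 20 nM CPT in Tdp1-knockout DT40 cells stably expressing hTDP1, seeded 400/well; qHTS titration format.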
KB-3-1 tox – kills parental KB-3-1 adenocarcinoma cells; KB-3-1 viability, CellTiter-Glo ATP luminescence, 72 h; Potency, µM (series often up to 46.1 µM), actives largely listed as cytotoxic; 400,000 tested, 1.4% active; note: nearly all actives have a fitted effect of over 60% in size
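Luminescent ATP read-out (CellTiter-Glo) measures survival of drug-naive KB-3-1 cells after 72 h compound exposure at 37 °C. Titration series was screened from lowest to highest concentration, with DMSO vehicle plates as background controls.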
HT1080-NT tox – kills 2HG-producing HT-1080-NT fibrosarcoma cells; HT-1080-NT fibrosarcoma viability, CellTiter-Glo ATP luminescence, 48 h; Potency, µM (doses to about 46.1 µM), for the others: at the highest dose activity, negative = less viability, most hits filed as cytotoxic; 360,000 tested, 1.6% active;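 note: NT is the 2HG producing partner of a matched IDH1 knockdown line; 0% = DMSO-treated cells and -100% = media-only wells without cells; nearly all actives have a fitted effect of over 55% in size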
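Compounds were tested in concentration-response format on HT-1080-NT cells for 48 hours at 37 degrees C. Cell viability came from CellTiter-Glo luminescence; curves were classified by r2, response magnitude and activity.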
* = called active by the depositor; i = inactive; ? = inconclusive; . = not tested or not shown; [ ] = dose if it differs, or a comment. Calls come from the whole dose curve; as a rule, active = well fitted curve in the direction sought with a large enough effect; inconclusive = small, poorly fitted or top-dose-only effect, or another doubt; inactive = no such curve, though single readings can be large; an effect the other way counts as inactive or inconclusive. Unless noted, % is set by controls: 0 for no effect and ±100 for the full control effect; potency is the fitted concentration of half-maximal effect.

SMILES	TDP1 cell noCPT	HT1080 IDH1KD tx	KB-V1 cytotox	DT40 TDP1 CPT	KB-3-1 tox	HT1080-NT tox
COc1cccc(C2(CC(=O)N3CCN(c4ccccn4)CC3)CC(=O)N(C3CCCC3)C2=O)c1 (stereo not drawn)	?	.	.	1%	.	.
NCCNS(=O)(=O)c1cccc2c(Cl)cccc12	27µM*	.	.	27µM*	.	.
CCC1OC23CCCCC2C(C#N)(C(=N)O3)C1(C#N)C#N (stereo not drawn)	13µM*	13%	i	?	?	-2%
COc1cc(-c2nc(C)cnc2C)cc2c1OCCN(C(=O)Cc1cc(OC)c(OC)c(OC)c1)C2	-5%	.	.	9%[9.04 µM]	.	.
CCOc1ccc2nc(NC(=O)CCn3cccc3)sc2c1	-2%	-8%	i	-9%	i	-14%
NCCCCCCNS(=O)(=O)c1ccc2c(Cl)cccc2c1	11µM*	.	i	13µM*	?	.
CCOC(=O)C1(Cc2ccccc2C(F)(F)F)CCN(C2CCN(C(C)=O)CC2)CC1	-27%	0%	i	3%	i	-20%
COCCNC(=O)CCn1nc(-c2ccc(C)cc2)ccc1=O	1%	0%	i	22%	i	10%
Cn1c(NCc2ccccc2F)nc2cc(-c3cccc(C(F)(F)F)c3)sc2c1=O	15µM*	29%	i	13µM*	i	26%
CSc1nnc2c(n1)OC1(Nc3ccccc3-2)C(=O)Nc2ccccc21 (stereo not drawn)	16µM*	7%	i	?	i	12%
CCOC(=O)c1ccccc1NS(=O)(=O)c1c(-c2ccc(C)cc2)csc1C(=O)OC	5.8µM*	.	i	6.5µM*	?	.
CCSc1nnc(-c2sc3nnc(-c4ccccc4)c(-c4ccccc4)c3c2N)o1	23µM*	16%	i	13µM*	i	27%
COc1ccc(-c2noc(CCC(=O)NC3CCCCCC3)n2)cc1OC	?	1%	i	?	i	2%
COc1ccc2c(-c3ccc(OCCN4CCCCC4)cc3)c(-c3ccccc3OC)sc2c1	15µM*	?	i	-104%	i	?
CCOC(=O)c1c(NC(=O)/C=C/c2ccc(C(C)C)cc2)sc2c1CCC2	6%	.	.	2%	.	.
COc1ccc(CCN2CC(C(=O)NCc3ccon3)CCC2=O)cc1 (stereo not drawn)	-1%	7%	?	-3%	i	0%
Cc1cc2nc(-c3ccc[nH]c3=O)[nH]c2cc1C	10µM*	18µM*	?	7.3µM*	i	18µM*
O=C(Nc1cc(Cl)cc(Cl)c1)c1ccc(F)c(S(=O)(=O)N2CCCC2)c1	21µM*	.	.	16µM*	.	.
COc1ccc(/C=N/n2c(-c3ccccc3)n[nH]c2=S)cc1	?	4%	i	?	i	-3%
COc1ccc(C(NC(=O)C2CCCCC2)c2c(O)ccc3ccccc23)cc1 (stereo not drawn)	18µM*	-12%	?	?	?	-14%
c1ccc(CCn2c(C3CC3)nc3ccccc32)cc1	26µM*	3%	21µM*	?	i	?
CCc1ccc(CN(C)C(=O)C2=CC=CN3CCS(=O)(=O)N=C23)cc1	-18%	22%	i	-15%	i	19%
CCN(CC)S(=O)(=O)c1ccc2c(c1)N(CC(=O)Nc1cccc(C)c1C)C(=O)C1CCCN21 (stereo not drawn)	?	.	i	-18%	i	.
Cc1cc(CNC(=O)[C@H](C)[C@@H]2C[C@@]2(C)[C@@H](NC(=O)OCc2ccccc2)c2ccccc2)nn1C	?	0%	i	23µM*	i	-1%
CCCCNc1ncnc2c1cnn2-c1ccccc1	2.6µM*	15µM*	?	2.3µM*	6.5µM*	?
SMILES	TDP1 cell noCPT	HT1080 IDH1KD tx	KB-V1 cytotox	DT40 TDP1 CPT	KB-3-1 tox	HT1080-NT tox
C=C1NN(CC#N)C(=O)N1c1ccc(OCc2ccccc2)cc1	?	.	i	8%	i	.
COc1ccc2c(CNCc3ccco3)c(C(=O)O)n(Cc3cccc(F)c3)c2c1	?	.	i	-3%	?	.
COc1cccc(NC(=O)CCNC(=O)Cn2cnc3ccccc3c2=O)c1	5%	.	i	4%	i	.
CCc1ccc(CN2CCC(Oc3cc(C(=O)NC4CC4)ccc3OC)CC2)cc1	15µM*	-15%	i	-32%	i	-7%
Cc1cc(Cl)ccc1NC(=O)CN1C(=O)CSc2ccc(S(=O)(=O)N(C)C)cc21	-28%	.	i	?	i	.
COc1ccc(-c2[nH]c(-c3ccccc3)nc2SCC(=O)Nc2ccc3c(c2)OCO3)cc1	21µM*	.	i	?	i	.
COc1ccc(N2CCN(C(=O)NC34CC5CC(CC(C5)C3)C4)CC2)cc1	23µM*	-17%	i	?	i	-14%
Cc1ccc2nc(COc3cccc(NC(=O)COc4ccccc4F)c3)cc(=O)n2c1	-13%	.	i	-20%	i	.
Cc1cc(OCC(=O)NCCc2cccc(F)c2)c2c(C)cc(=O)oc2c1	20%	2%	i	1%	i	1%
O=C(NNc1ccccc1[N+](=O)[O-])Nc1cccc(Cl)c1	15µM*	1%	i	21µM*	i	-9%
COC(=O)C1=CN(c2ccc(OC)cc2)C=C(C(=O)OC)C1c1ccc(C)c([N+](=O)[O-])c1	21µM*	-4%	3.3µM*	?	?	-8%
COc1ccc(C2c3cc(OC)c(OC)cc3CC(=O)N2c2ccc(C)c(F)c2)cc1 (stereo not drawn)	3.7µM*	.	i	3.3µM*	?	.
COc1ccc2nc(N(Cc3cccnc3)C(=O)c3ccc(Cl)cc3)sc2c1	-21%	.	.	-1%	.	.
Cc1oc2cc3oc(=O)c(CC(=O)NCc4ccccc4)c(C)c3cc2c1C	8.2µM*	.	.	6.5µM*	.	.
CCC1CN(CC(=O)NC(C)c2cn(C)nc2C)Cc2cc(OC)ccc2O1 (stereo not drawn)	-6%	.	.	9%[9.04 µM]	.	.
CC(CC(=O)c1cccs1)CC(=O)c1cccs1	-6%	-10%	i	-22%	i	4%
